This is an account of results in PubChem BioAssay AID937 (National Center for Advancing Translational Sciences (NCATS), 2007).

The list shows a part of the results. Results filed as inconclusive are left out. The source made the active and inactive calls. Calls come from the whole dose curve.

The assay deals with Alpha-synuclein (Homo sapiens) (UniProt P37840). The assay can be described thus: Alpha-synuclein ThS binding assay. The conditions noted are these: recombinant alpha-synuclein fibrils, ThS fluorescence displacement. On the procedure:
NIH Molecular Libraries Screening Centers Network [MLSCN] NIH Chemical Genomics Center [NCGC] MLSCN Grant: 1 X01 MH079825-01 Assay Provider: Jeffrey A. Kuret, Ohio State University NCGC Assay Overview: Lewy body disease is characterized by the appearance of lesions containing alpha-synuclein. The protein components in these lesions can be induced to form filaments under experimentally tractable times when incubated in vitro with anionic inducers such as alkyl sulfate detergents or fatty acids. […] Here we describe the in vitro fibrillization of alpha-synuclein. Alpha-synuclein was induced to form filaments by incubation overnight at 37 C in the presence of arachidonic acid. A commonly used fluorescent probe for cross#nbeta-sheet structure, Thioflavin S (ThS), was also added to the reactions. […] Small molecules capable of ThS displacement or antagonizing fibrillization result in a decrease in ThS fluorescence, allowing determination of binding affinities for molecules screened.
NCGC Assay Protocol Summary The assay was performed in 96-well round bottom opaque plates (VWR, West Chester, PA) in 100 uL final volume. […] Fluorescence (ex = 440 nm; em = 485 nm) was measured after brief shaking (10 s) in a FlexStation plate reader (Molecular Devices, Sunnyvale, CA) operated at sensitivity 10, automatic PMT. […]
With `O=C(CCCCn1c(=O)[nH]c2ccccc2c1=O)NCc1ccc2c(c1)OCO2`, the outcome was inactive.
